The record followed here is PubChem BioAssay (NCATS).

Experiment [1] can be described thus: qHTS profiling for inhibitors of Plasmodium falciparum proliferation (AID 504749).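 For activity, negative = inhibition: 0% = DMSO vehicle and full inhibition = artemisinin control.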 Note: nearly all actives have a fitted effect of over 60% in size. The settings on record: P. falciparum in erythrocytes, SYBR Green DNA, 72 h. The method, boiled down:
(§1)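 SYBR Green fluorescence of parasite DNA, read after lysis and overnight dark incubation, measured growth over 72 h in erythrocyte culture at 0.3% parasitemia and 2.5% hematocrit. Data normalised to DMSO and 0.29 uM artemisinin, with plate-drift correction.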

In the next experiment the test system is 3D7. The experiment is described as above. The note with it: P. falciparum in erythrocytes, SYBR Green DNA, 72 h; series mostly up to 28.7 µM. The essentials:
as §1

The test system of the next experiment is 7G8. The description is as above. The settings on record: P. falciparum in erythrocytes, SYBR Green DNA, 72 h; series mostly up to 28.7 µM. The essentials:
as §1

For another experiment, the system named is AA1029. The description is as above. The note with it: P. falciparum in erythrocytes, SYBR Green DNA, 72 h; series mostly up to 28.7 µM. The method, boiled down:
as §1

A further experiment relates to AS120. The description is as above. The settings on record: P. falciparum in erythrocytes, SYBR Green DNA, 72 h; series mostly up to 28.7 µM. The essentials:
as §1

The next experiment concerns ATS189. The description is as above. The settings on record: P. falciparum in erythrocytes, SYBR Green DNA, 72 h; series mostly up to 28.7 µM. The essentials: as §1
The next experiment concerns ATS95. The description is as above. The note with it: P. falciparum in erythrocytes, SYBR Green DNA, 72 h; series mostly up to 28.7 µM. The method, boiled down:
as §1

The next experiment has as its system C2A. Described as above. The settings on record: P. falciparum in erythrocytes, SYBR Green DNA, 72 h; series mostly up to 28.7 µM. The essentials:
as §1

The mark [2] stands for this setting: at 28.7 µM (top of the series), parasite line A.
[3] abbreviates: at 28.7 µM (top of the series), parasite line B.

Each structure is given as a SMILES string. Inconclusive results are not listed. Values without a mark were called inactive. Activity calls are given as the source filed them. Calls come from the whole dose curve; as a rule, active = well fitted inhibition curve with a large enough effect; inconclusive = small, poorly fitted or top-dose-only effect; inactive = flat fitted curve, though single readings scatter.
Potency is the fitted concentration of half-maximal effect.

In the case of `O=C(Nc1ccc(Br)cc1)c1cc(Br)cc(Br)c1O`, the activity, negative = inhibition was 6.84% in experiment [1] (setting [2]) and 4.1% in experiment [1] (setting [3]). Besides, the Potency result with 3D7, in the experiment with 7G8, with AA1029, in the experiment with AS120, in the experiment on ATS189 and in the experiment with ATS95 was “inactive” in each case. For the same compound, the Potency result in the experiment with C2A is “inactive”.

Turning to `Clc1ccc(C(c2ccc(Cl)cc2)C(Cl)(Cl)Cl)cc1`, the activity, negative = inhibition in experiment [1] (setting [2]) was 4.12%. Further, in the experiment on 7G8, the Potency is 8910 nM (active). The Potency entry in the experiment with AA1029, with AS120, in the experiment on ATS95 and in the experiment with C2A was “inactive” throughout.

Regarding `COc1ccc2c(c1)C13CCCC[C@@H]1C(C2)N(C)CC3` (some centres undefined), the figures for the activity, negative = inhibition in experiment [1] (setting [2]) and in experiment [1] (setting [3]) were 4.6% and -5.63%, respectively. Besides, the Potency entry in the experiment on 3D7, with AS120, in the experiment on ATS189 and with C2A was “inactive” in each case. Besides, the Potency in the experiment with 7G8 was 4470 nM (active).

Take `Oc1ccc(Cl)cc1`: the activity, negative = inhibition is 0.659% in experiment [1] (setting [2]) and -12.9% in experiment [1] (setting [3]). The Potency entry with 3D7, with 7G8, with AA1029, in the experiment on AS120, in the experiment on ATS189 and with ATS95 was “inactive” in each case. Besides, the Potency result in the experiment on C2A was “inactive”.

`C=CCN1C[C@H](C)N([C@H](c2ccc(C(=O)N(CC)CC)cc2)c2cccc(OC)c2)C[C@H]1C`: the Potency in experiment [1] (parasite line A) was 10000 nM (active); with 7G8 it was 5010 nM (active).

As to `Clc1cccc(SC2CCNCC2)n1`, the activity, negative = inhibition was 12.4% in experiment [1] (setting [2]) and 2.53% in experiment [1] (setting [3]). Moreover, the Potency entry in the experiment on 3D7, in the experiment with AA1029, in the experiment on AS120, with ATS189, in the experiment on ATS95 and in the experiment with C2A was “inactive” throughout.

As to `NC(=O)CS(=O)C(c1ccccc1)c1ccccc1` (centres undefined), the figures for the activity, negative = inhibition in experiment [1] (setting [2]) and in experiment [1] (setting [3]) were 11.3% and 9.97%, respectively. Moreover, the Potency entry in the experiment on 3D7, in the experiment on AA1029, in the experiment on AS120, with ATS189, with ATS95 and in the experiment with C2A was “inactive” each time.

On to `COc1c2c(cc3c1OCO3)CCN(C)C2`, for which the activity, negative = inhibition in experiment [1] (at 12.8 µM (top of the series), parasite line A) was 4.79%; in experiment [1] (at 12.8 µM (top of the series), parasite line B), 6.97%. The Potency result with 3D7, with 7G8, with AA1029, in the experiment with AS120, with ATS189 and with ATS95 was “inactive” each time. Also, in the experiment on C2A, the Potency result is “inactive”.

`O=C(N/N=C/c1ccc([N+](=O)[O-])o1)c1cc([N+](=O)[O-])cc([N+](=O)[O-])c1O`: the Potency is 447 nM (active) in experiment [1] (parasite line A); 70.8 nM (active) in experiment [1] (parasite line B); 891 nM (active) with 3D7; 100 nM (active) in the experiment on AA1029; 141 nM (active) in the experiment on AS120; 316 nM (active) with ATS189. Besides, the Potency with C2A was 17.8 nM (active). The Potency result with 7G8 is “inactive”.

`COC(=O)C(c1ccccc1)C1CCCCN1` (centres undefined): the figures for the activity, negative = inhibition in experiment [1] (setting [2]) and in experiment [1] (setting [3]) were 10.8% and 13.8%, respectively. Besides, the Potency result in the experiment with 3D7, in the experiment with AA1029, with AS120, in the experiment on ATS189, in the experiment with ATS95 and in the experiment with C2A was “inactive” throughout.

Turning to `CN1C(=O)C(O)N=C(c2ccccc2)c2cc(Cl)ccc21` (centres undefined), the activity, negative = inhibition in experiment [1] (setting [2]) is 4.85%. For the same compound, the Potency entry with 3D7, with 7G8, in the experiment with AA1029, in the experiment on AS120, in the experiment with ATS189 and in the experiment on ATS95 was “inactive” in each case. Further, the Potency result in the experiment with C2A was “inactive”.

Regarding `CCOP(=S)(OCC)Oc1ccc2c(C)c(Cl)c(=O)oc2c1`, the activity, negative = inhibition in experiment [1] (setting [3]) is -25.9%. Besides, the Potency entry in the experiment with C2A was “inactive”.

Consider `CN1CCC(O)(c2ccc(F)cc2)C(C(=O)c2ccc(F)cc2)C1` (centres undefined), for which the activity, negative = inhibition in experiment [1] (setting [2]) is -7.61%; in experiment [1] (setting [3]), -4.09%. Further, the Potency entry in the experiment on 3D7, in the experiment with 7G8, in the experiment on AA1029, in the experiment with AS120, in the experiment on ATS189 and with ATS95 was “inactive” each time. Also, in the experiment on C2A, the Potency entry was “inactive”.

For `NNc1ccccc1`, the activity, negative = inhibition in experiment [1] (setting [2]) is 7.49%. The Potency entry in the experiment on 3D7, in the experiment on 7G8, with AA1029, with AS120, with ATS189 and in the experiment with ATS95 was “inactive” in each case. The Potency result in the experiment with C2A was “inactive”.

With `CCC1(c2ccccc2)C(=O)N(COC)C(=O)N(COC)C1=O`, the activity, negative = inhibition was 4.41% in experiment [1] (setting [2]) and 7.29% in experiment [1] (setting [3]). In addition, the Potency entry in the experiment with 3D7, with 7G8, in the experiment on AA1029, with AS120, with ATS189 and in the experiment with ATS95 was “inactive” throughout. Moreover, the Potency result in the experiment with C2A is “inactive”.

For the compound `CCC(C)(C)c1ccc(O)cc1`, the results for the activity, negative = inhibition in experiment [1] (setting [2]) and in experiment [1] (setting [3]) were 2.92% and 14.5%, respectively. Further, the Potency result with 3D7, with 7G8, in the experiment with AA1029, with AS120, in the experiment with ATS189 and in the experiment with C2A was “inactive” each time.

For `NC(=O)c1cc([N+](=O)[O-])cc([N+](=O)[O-])c1`, the activity, negative = inhibition in experiment [1] (setting [3]) was -21.3%. Besides, the Potency in experiment [1] (parasite line A) was 7940 nM (active). For the same compound, the Potency entry in the experiment on AA1029, with AS120, in the experiment on ATS95 and with C2A was “inactive” throughout.

`Nc1ccc([As](=O)(O)O)cc1`: the results for the activity, negative = inhibition in experiment [1] (setting [2]) and in experiment [1] (setting [3]) were -20% and -5.31%, respectively. The Potency entry with 3D7, in the experiment with AA1029, in the experiment with AS120, in the experiment on ATS189, with ATS95 and in the experiment on C2A was “inactive” throughout.

`c1ccc2c(c1)sc1ccccc12`: the activity, negative = inhibition in experiment [1] (setting [2]) is -4.2%. For the same compound, the Potency result in the experiment on 3D7, in the experiment on 7G8, in the experiment on AA1029, in the experiment on AS120, with ATS189 and in the experiment on ATS95 was “inactive” in each case. For the same compound, the Potency entry with C2A was “inactive”.

`Nc1ccccc1C(=O)O`: the activity, negative = inhibition in experiment [1] (setting [2]) is 15.6%; in experiment [1] (setting [3]), 4.96%. The Potency result in the experiment on 3D7, in the experiment on 7G8, in the experiment on AA1029, in the experiment on AS120, in the experiment on ATS189 and in the experiment with ATS95 was “inactive” throughout. Moreover, the Potency entry in the experiment with C2A was “inactive”.
